This is part of a sample that, as a whole, favours compounds with a hit. Of some 83,000 tested, about 20% had one in any assay.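 For each line, cells grew in 96-well plates with the test compound present at a single concentration for 48 hours.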 Activity calls are given as the source filed them. Rule for the calls: active = growth percent below 10; inactive = the rest.
Test system: MALME-3M melanoma
Assay: NCI-60 one-dose screen, 48 h (100 = growth as untreated, 0 = no growth, -100 = all killed)
Details: 10 µM unless noted

Compound	growth
Nc1c(C(=O)Nc2c(Cl)cccc2Cl)sc2nc3c(cc12)CCCC3	59.2% (inactive)
COc1cc2ncnc(Nc3ccc(OCc4cccc(F)c4)c(Cl)c3)c2cc1NC(=O)C1CCCC1	107% (inactive)
O=C(N/N=C/c1ccccc1SSc1ccccc1/C=N/NC(=O)c1ccccc1)c1ccccc1	48.9% (inactive)
C[C@@H]1CCCCCCCCC[C@H](O)C(=O)C[C@@H](SC[C@@H](O)C(=O)O)C(=O)O1	94.7% (inactive)
C=C(C)[C@@H]1CC[C@]2(C)[C@H](CC=C3[C@@H]4CC(C)(C)CC[C@]4(C(=O)OC)CC[C@]32C)[C@@]1(C)CC/C(N)=N/O	58.9% (inactive)
C=C(C)[C@@H]1CC[C@]2(C)[C@H](CC=C3[C@@H]4CC(C)(C)CC[C@]4(C=O)CC[C@]32C)[C@@]1(C)CCCN	68.8% (inactive)
Cc1ccc(/C=C(\C#N)c2cc3ccccc3n2C)cc1	59.8% (inactive)
N=C(N)c1ccc(S(N)(=O)=O)cc1	87.6% (inactive)
COc1ccc(-c2cc(=O)oc3ccc(Cl)cc23)cc1F	103% (inactive)
CCSc1sc(-c2ccc(C)cc2)nc1[P+](c1ccccc1)(c1ccccc1)c1ccccc1	-28.4% (active)
COC(=O)[C@]12CC[C@@H](C)[C@H](C)[C@@H]1C1=CC(=O)[C@@H]3[C@@]4(C)C[C@@H](O)[C@H](O)[C@@]5(C)COC(=C45)C[C@@]3(C)[C@]1(C)CC2	68% (inactive)
O=S(=O)(NCCNc1cc(-c2cn(-c3ccccc3)nc2-c2cccc(O)c2)ccn1)c1ccc(Br)cc1	43.2% (inactive)

Source: PubChem BioAssay (NCI)
